# Measurements from PubChem BioAssay (Tox21).
# Results filed as inconclusive are left out. Unmarked numbers belong to inactive results. Activity calls are given as the source filed them. The call rests on the fitted dose curve; in most records, active means well fitted cell-killing curve with a large enough effect in the repeat runs; inconclusive means weak or mixed curves, or effect the other way; inactive means flat fitted curve, though single readings scatter.
# Assay: qHTS assay to identify small molecule agonists of the androgen receptor (AR) signaling pathway in the presence of an antagonist - cell viability counter screen (AID 1259379); further: nearly all actives have a fitted effect of over 25% in size
# Conditions: MDA-kb2 viability, CellTiter-Fluor, 16 h; series mostly up to 92.4 µM; activity change, negative = cytotoxicity: at the top concentration
# Text: National Center for Advancing Translational Sciences [NCATS]
# NIH Chemical Genomics Center [NCGC]
# U.S. Environmental Protection Agency [EPA]
# National Institutes of Environmental Health Sciences [NIEHS]
# National Toxicology Program [NTP]
# U.S. Food and Drug Administration [FDA]
# Androgen receptor (AR) is an important member of nuclear receptor family. Its signaling plays a critical role in AR-dependent prostate cancer and other androgen related diseases. Considerable attention has been given in the past decades to develop methods to study and screen for the environmental chemicals that have the potential to interfere with metabolic homeostasis, reproduction, developmental and behavioral functions. Therefore AR binding assay for screening against androgen agonists and antagonists can be used to identify potential endocrine disruptors.
# MDA-kb2 cells (from ATCC, deposited by Wilson et al.) are human breast carcinoma cells that were stably transfected with a luciferase reporter gene under control of the MMTV promoter that contains response elements for both androgen receptor (AR) and glucocorticoid receptor (GR). This particular screening for measuring luciferase reporter gene activity using MDA-kb2 cells against Tox21 10K library compounds is a confirmation study on agonist mode screening in the presence of AR-antagonist compound (Nilutamide) at 3.0uM final concentration. The cytotoxicity of the compounds was tested in parallel by measuring the cell viability using CellTiter-Fluor assay system (Promega, Madison, WI) in the same wells.
# Tox21 Assay Protocol Summary:
# MDA-kb2 cells (cells cultured without CO2) were dispensed at 3,000 cells/well in 4uL of culture medium into white wall/solid-bottom 1536-well plates (Corning Life Sciences, Corning, NY) using a Multidrop Combi (Thermo Fisher Scientific Inc., Waltham, MA) dispenser. The assay plates were incubated at 37C and 0% CO2 for 5hr. One uL of 3.0uM (final concentration) Nilutamide or assay buffer was added using two separate tips of Flying Reagent Dispenser (FRD, Aurora Discovery, San Diego, CA). Then 23nL of compounds dissolved in DMSO at 15 concentrations and positive controls were transferred to the assay plates using a Pintool station (Wako, San Diego, CA). The assay plates were incubated at 37C and 0% CO2 for 16 hr. After 15hr incubation at 37C, 1uL/well CellTiter-Fluor reagent (Promega Corporation) was added to each well of the assay plates using FRD. After 1hr incubation at 37C and 0% CO2, the fluorescence signal was measured using a ViewLux plate reader (PerkinElmer, Shelton, CT).
# On the % scale 0 is the no-effect control and ±100 the full control effect; potency means the concentration at half of the fitted maximal effect.
Structure (SMILES),"activity change, negative = cytotoxicity",Potency
CC(=O)O[C@@]12CO[C@@H]1C[C@H](O)[C@@]1(C)C(=O)[C@H](O)C3=C(C)[C@@H](OC(=O)[C@H](O)[C@@H](NC(=O)OC(C)(C)C)c4ccccc4)C[C@@](O)([C@@H](OC(=O)c4ccccc4)[C@H]21)C3(C)C,-9.59% [at 42.5 µM],
c1ccc(CCc2ccccc2)cc1,2.35%,
CCCCCC(C)N (stereo not given),5.04% [at 42.5 µM],
COc1ccccc1OCC1CNC(=O)O1 (stereo not given),-2.92% [at 42.5 µM],
COCCOCC(OC)OC,4.4% [at 42.5 µM],
CCCC[N+](C)(CCCC)CCCC,3.23%,
CCC1C(=O)OCC1Cc1cncn1C (stereo not given),1.42% [at 42.5 µM],
CC(=O)N[C@H]1[C@H]([C@H](O)[C@H](O)CO)OC(C(=O)O)=C[C@@H]1N=C(N)N,1.11% [at 42.5 µM],
CCCCCC(=O)OCCc1ccccc1,-0.901%,
Cc1ccnc(NS(=O)(=O)c2ccc(N)cc2)n1,0.0559% [at 42.5 µM],
COc1cc2c(cc1OC)-c1cc3ccc(OC)c(OC)c3c[n+]1CC2,,49 µM (active)
CC(C)C[C@@H](N)C(=O)O,0.366% [at 19 µM],
CCOC(=O)c1cnc2c(cnn2CC)c1NN=C(C)C,-0.944% [at 42.5 µM],
Cc1ncc(COP(=O)(O)O)c(C=O)c1O,0.24% [at 42.5 µM],
CCCCCCC#CC(=O)OC,-3.05%,
C=COC(=O)C(C)(CC)CCC(C)C (stereo not given),4%,
Cc1cccc(C)c1NC(=O)CC12CCCN1CCC2,4.17% [at 42.5 µM],
Nc1ccn([C@@H]2O[C@H](CO)[C@@H](O)[C@@H]2O)c(=O)n1,-3.08%,
CC[N+](CC)(CC)CCOc1cccc(OCC[N+](CC)(CC)CC)c1OCC[N+](CC)(CC)CC,2.99% [at 42.5 µM],
CC(=O)Nc1ccc(OCC(O)CNC(C)C)cc1 (stereo not given),-0.123% [at 42.5 µM],

Structure (SMILES),"activity change, negative = cytotoxicity",Potency
CCC(C)(CN(C)C)OC(=O)c1ccccc1 (stereo not given),4.58% [at 42.5 µM],
C[N+](C)(C)CCCCCCCCCC[N+](C)(C)C,3.03% [at 42.5 µM],
O=C1NC(=O)C2CC=CCC12 (stereo not given),-0.327%,
CCCOC(=O)CC,2.29%,
CCCCN(CCC(=O)OCC)C(C)=O,2.56%,
Cc1coc2ccccc2c1=O,4.61% [at 42.5 µM],
CC(C)C(=O)OC(=O)C(C)C,3.22%,
CCCCCCCCCC[N+](C)(C)[O-],6.64%,
NC(=O)Cc1cccc2ccccc12,0.837%,
CCCCc1nc(Cl)c(CO)n1Cc1ccc(-c2ccccc2-c2nn[nH]n2)cc1,1.09% [at 42.5 µM],
CC(=O)N1C[C@H](O)C[C@H]1C(=O)O,1.85% [at 42.5 µM],
COc1cc(C(=O)NCc2ccc(OCCN(C)C)cc2)cc(OC)c1OC,-0.142% [at 42.5 µM],
CCOC(=O)C1=NOC(c2ccccc2)(c2ccccc2)C1,-5.33%,
Cc1ccc(C(=O)c2ccccc2)cc1,0.0992%,
C=CCCCCCCCCC(=O)OCC,-1.05%,
C[C@H]1[C@H](NC(=O)/C(=N/OC(C)(C)C(=O)O)c2csc(N)n2)C(=O)N1S(=O)(=O)O (stereo in doubt),1.93% [at 42.5 µM],
CC1CCC(CO)CC1 (stereo not given),6.1%,
CN(C)CCCCCCN(C)C,0.365%,
CC(C)(C)C(=O)c1ccccc1,0.638%,
C[N+]1(C)[C@@H]2CC(OC(=O)[C@H](CO)c3ccccc3)C[C@H]1[C@@H]1O[C@@H]12 (stereo not given in full),2.7% [at 42.5 µM],
